According to PubChem BioAssay AID1578 (Sanford-Burnham Center for Chemical Genomics, 2009):
Screen size: about 290,000 compounds; about 3,000 (1%) were called active. No stated cut-off is given here; in the data, active means inhibition mostly above about 36% (no sharp cut-off); inactive means mostly below about 34%. This excerpt belongs to a sample that is enriched for actives.

Assay: NOD1 signaling inhibitors, primary screen, cell-based, luminescence, uHTS (AID 1578);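 further: HEK-293T reporter cells stimulated with the NOD1 agonist gamma-tri-DAP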
Settings: NOD1-driven NF-kB luciferase reporter cells, at 4 µM, hits give high values

inhibition, inactive:
O=C(c1ccc(F)cc1)N1CCN(c2ccc([N+](=O)[O-])c(N3CCOCC3)c2)CC1 -17.8%
Clc1ccc(CSc2nnc(-c3ccc4c(c3)OCO4)o2)cc1 -7.9%
CC(=O)Nc1ccc(S(=O)(=O)Nc2ccn(Cc3ccccc3Cl)n2)cc1 -42.3%
O=C(CSc1c(F)c(F)cc(F)c1F)Nc1ccc(C2SCCS2)cc1 -7.2%
CC1=Nc2ccccc2/C1=C\c1sc(Nc2ccc(C)cc2)nc1O 1.1%
Cn1cc(Br)c(C(=O)N/N=C/c2cccc(OC3CSC3)c2)n1 0.1%
Cc1ccc(C(=O)Nc2sc(C)c(C)c2C(=O)c2ccccc2)cc1 -9.8%
COc1ccccc1C1CCN(Cc2ccc(C)cc2)CC1 4.9%
Cc1cc(NC(=O)c2ccccc2)n(-c2nc3ccccc3[nH]2)n1 -15%
Cc1ccc(C(=O)Nc2cccnc2Cl)cc1Cl -74.4%
O=C(CSc1nnc(-c2ccccc2)n1-c1ccccc1)c1cccs1 -1.9%
Cc1nn(C)cc1-c1n[nH]c(=S)n1-c1ccc(F)cc1 -1.9%
CN(Cc1cccs1)c1nc(-c2cccnc2)nc2ccccc12 -37.4%
O=C(CC1C(=O)N(c2ccccc2)C(=O)N1C1CCCCC1)Nc1ccccc1 (configuration not stated) 11.7%
Cc1cccc(-n2ncc3c2CCCC3NC(=O)C2CCOCC2)c1C (configuration not stated) 9.8%
CCCNC(=O)CN1C(=O)COc2ccc(S(=O)(=O)N3CCCCCC3)cc21 -13.3%
CCCn1c(C)nc2cc(Cl)c(N3CCN(c4nc(-c5ccc(C)cc5)cs4)CC3)cc21 23.3%
Nc1nc(-c2ccccc2)c(C(=O)Nc2ccccc2)s1 -28.9%
Cc1ccc(C)c(CS(=O)(=O)c2cn(CC(=O)N3CCCCC3)c3ccccc23)c1 -19.4%
CC(=O)c1cccc(NC(=O)CNC(=O)Cc2ccccc2)c1 19.8%
Cc1ccccc1C(=O)N1CCN(c2ccc(NC(=O)c3ccc4c(c3)OCO4)cc2)CC1 3%
CCOC(=O)Cc1nnc(NC(=O)CSc2nnc3c(n2)[nH]c2ccccc23)s1 19%
O=C(Nc1nnc(CSCc2ccc(F)cc2)s1)c1ccc([N+](=O)[O-])cc1 1.6%
Nc1c(Cl)ncnc1N/N=C/c1ccc(O)cc1 -9%
CCOC(=O)c1cnc2ccc(OCC)cc2c1NCCN1CCOCC1 -21.5%
COc1ccc(CCCC(=O)Nc2ccc(F)cc2)cc1 11.5%

inhibition, active:
COc1ccc(/C=C/c2n[nH]c(=O)c(C#N)c2C)cc1 84.3%
C#CCNC(=O)C1=C[C@H](c2cn(C(C)=O)c3ccccc23)C[C@H](OCc2ccc(CO)cc2)O1 46.1%
COc1ccc(S(=O)(=O)NCc2ccc(C(=O)O)cc2)cc1 40.7%
COc1cccc(C(=O)Nc2ccc3c(c2)CCCN3C(=O)c2cccs2)c1OC 56.1%
CCN(CC)C(=S)SCC(=O)Nc1nc(-c2ccccc2)c(-c2ccccc2)o1 72.2%
O=C(Nc1ccc2c(c1)nc1n2CCN(Cc2ccccc2)C1)c1cccs1 89.9%
